Screens deposited in PubChem by several laboratories.
Beta apoptosis – inhibitors of cytokine-induced beta cell apoptosis, primary screen, luminescence; 0.8% of 300,000 active; protection from apoptosis, % (concentration not given with the values); INS-1E cytokine-induced death, ATP luminescence, 48 h; percent of positive-control rescue, neutral wells zero;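 active = Every replicate reaches about 75%, or at least half do and their mean reaches it too, limit read from the data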;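 note: higher means more ATP so stronger rescue from cytokine killing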
Mdm2 MdmX PPI – inhibitors of human Mdm2-MdmX association, primary screen, cell-based, luminescence, split luciferase, SaOS-2, uHTS | AID 485346, 2010 | 3% of 330,000 active | inhibition, % at 8 µM | SaOS-2 split-luciferase Mdm2/MdmX complementation;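 active = inhibition of at least 50% at 8 µM in the primary screen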
aSyn 5UTR inh – MLPCN primary screen, SNCA 5' untranslated region; alpha-synuclein 5'UTR reporter, inhibitor activity; inhibition, % (tested at 7.5 µM); 0.82% of 300,000 active; AID 1813, 2009; in the data active = inhibition above about 60%;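 note: H4 neuroglioblastoma cells stably carrying SNCA 5'UTR luciferase fusion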
A1 inh – caspase 3/7 activation in MEF A1-2A-BIM cells, primary screen, A1 inhibitor project, cell-based, luminescence, HTS | Caspase-Glo 3/7 luminescence, 3 h; percent of clofoctol response, vehicle zero | caspase activation, % (concentration not given with the values) | 0.066% of 330,000 active | AID 2462, 2010;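 active = over half of replicate activation scores above 10%, or exactly half above 10 with the replicate mean above 10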
CSC inhib – cancer stem cell viability inhibitors, primary screen, luminescence. cancer stem cell-like cells viability. inhibition, % at 7.5 µM. 1.1% of 300,000 active. AID 2717, 2010; in the data active = inhibition above about 75%; tested in HMLE shEcad cells
Mdm2 MdmX conf – Mdm2-MdmX complex disruptors, retested hits, confirmation, luminescence, single concentration | shares compounds with Mdm2 MdmX PPI | Mdm2-MdmX binding, luminescent assay | inhibition, % at 8 µM | 55% of 10,000 active; in the data active = inhibition above about 40%
FLuc counter – full-length luciferase signal inhibition, confirmation, counter-screen for Mdm2/MdmX interaction inhibitor project, cell-based, single concentration, SaOS-2; shares compounds with Mdm2 MdmX PPI; SaOS-2 full-length luciferase counterscreen, luminescence; inhibition, % at 8 µM; 77% of 6,200 active;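 active = mean inhibition at 8 µM reaching about 37%, which flags the compound as non-specific, limit read from the data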;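 note: p53-null SaOS-2 cells with luciferase driven by a doxycycline-inducible promoter; compound on cells about two nights before reading with doxycycline added after day one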
Hits are given with their value; - = inactive; ? = inconclusive; . = no result shown. This is a sample that favours compounds with a hit; in the whole collection about 4.1% have one here.

SMILES | Beta apoptosis | Mdm2 MdmX PPI | aSyn 5UTR inh | A1 inh | CSC inhib | Mdm2 MdmX conf | others
COC(=O)c1cc(S(=O)(=O)C(C)C)c(S(C)=O)s1 (stereo not given) | - | 51 | - | - | - | - | FLuc counter=39
NC(=O)c1ccsc1NC(=O)c1ccc([N+](=O)[O-])o1 | - | 56.6 | . | - | - | -
CN(CC(O)COc1ccc2ccccc2c1)C1CCCCC1 (stereo not given) | - | - | - | - | - | .
O=S(=O)(NCCN1CCOCC1)c1cc(Cl)ccc1Cl | . | - | - | - | - | .
CCC(=O)NCc1cc(-c2nn(C)c(=O)c3ccccc23)ccc1C | - | - | - | - | - | .
COC(=O)c1cc(NC(=O)Nc2cccc(Cl)c2)ccc1Cl | - | 87.6 | - | - | - | 42.8 | FLuc counter=95.8
COc1ccc(/C=C2/SC(=S)N(CCCC(=O)N3CCN(C)CC3)C2=O)cc1 | - | 54.7 | - | - | - | - | FLuc counter=-
Oc1ccc(-c2nc(-c3ccc(F)cc3)c(-c3ccncc3)[nH]2)cc1 | . | 78.9 | . | . | . | - | FLuc counter=75.5
Cc1ccccc1C#N | - | - | . | - | - | .
CSCCCc1cn([C@@H](CO)C(=O)NCCCCCCCCCCC(=O)N2CCNCC2)nn1 | - | - | - | ? | - | .
CC1=NN(c2ccccc2)C(=O)/C1=C/c1ccc(Cl)cc1 | - | - | - | - | - | .
COc1ccc(-c2nn(C)c(=O)c3ccccc23)cc1NC(=O)Cn1nc(C)c2ccccc2c1=O | - | 57 | - | - | - | -
CCOC(=O)c1c(C)[nH]c(C)c1S(=O)(=O)NCCN1CCN(c2cc(Cl)ccc2C)CC1 | - | 59 | - | - | - | -
Cc1ccc(-c2cc(C(F)F)n3ncc(C(=O)Nc4ccc(S(=O)(=O)Nc5ccccc5C)cc4)c3n2)cc1 | - | 53.9 | - | - | - | -
COc1ccc(N=Nc2cc(C)c(O)c(CN3CCCCC3)c2)cc1 | - | - | - | - | - | .
CCC(C)c1ccc2oc(-c3ccc(NC(=O)Cn4cnc5c(=O)n(C)c(=O)n(C)c54)cc3)nc2c1 (stereo not given) | - | 50 | - | - | - | 61 | FLuc counter=147
COc1ccccc1-c1nc(SCC(=O)N2CCC(C(N)=O)CC2)n[nH]1 | - | - | . | - | - | .
Cc1cc(C)nc(Nc2ccccc2Br)n1 | - | - | - | - | - | .
Cc1c(NC(=O)c2ccc(CC(C)C)o2)c(=O)n(-c2ccccc2)n1C | - | - | - | - | - | .
O=C(CCCN1C(=O)/C(=C/c2ccccc2Cl)SC1=S)Nc1ccccn1 | - | 67 | - | - | . | 55 | FLuc counter=-
CC(=O)c1c(C)nc2ccccc2c1N | - | - | - | - | - | .
CN(CC(=O)NCc1ccccc1Cl)S(=O)(=O)c1ccc2c(c1)n(C)c(=O)c(=O)n2C | - | - | - | - | - | .
Cc1ccc(S(=O)(=O)N(C)c2ccc(C(=O)Nc3ccccc3C(=O)N3CCOCC3)cc2)cc1 | - | - | - | - | - | .
C#CCOCCOCCOCCNc1nc(N2CCN(C(=O)CCCCCCCCCCNC(=O)[C@H]([C@@H](C)CC)n3cc(CCCCCN)nn3)CC2)nc(N2CCN(C(=O)CCCCCCCCCCNC(=O)[C@@H]([C@H](C)O)n3cc(C)nn3)CC2)n1 | 81.4 | 98.0 | . | - | 109.5 | 54.5 | FLuc counter=40.4
CC(C)N(C(=O)COC(=O)c1ccccc1C(=O)c1ccc(Cl)c([N+](=O)[O-])c1)C(C)C | - | 82.0 | - | - | - | -
SMILES | Beta apoptosis | Mdm2 MdmX PPI | aSyn 5UTR inh | A1 inh | CSC inhib | Mdm2 MdmX conf | others
COc1cccc(-c2cccc(NC(=O)C3CCN(Cc4nccs4)CC3)c2)c1 | - | - | - | - | - | .
O=C(O)c1ccccc1C(=O)c1cccc2ccccc12 | - | - | - | - | - | .
COC(=O)[C@@]1(C)[C@H]2C(=O)N(Cc3ccccc3)C(=O)[C@H]2[C@H]2CN=C(SCc3ccc(Cl)cc3)N21 | . | 97 | . | . | . | 100 | FLuc counter=56
C/C(CC(=O)Nc1cc(C)ccn1)=N\NC(=O)c1cccc(C)c1O | - | 66 | - | - | - | 46 | FLuc counter=121
Cc1cc(SCC(=O)NCC(c2cccs2)N2CCOCC2)c(C)cc1Br (stereo not given) | - | - | - | - | - | .
O=c1oc(-c2ccccc2Br)nc2ccccc12 | . | 65 | - | - | - | 50 | FLuc counter=47
Cc1nnc(Sc2cc(NCCCO)c([N+](=O)[O-])c3nonc23)s1 | . | . | - | . | . | .
CCOc1ccccc1NC(=O)CCC(=O)Nc1nnc(C2CCCCC2)s1 | - | - | - | - | - | .
COC(=O)c1c(C)[nH]c(C(=O)COC(=O)Cn2cc(C(F)(F)F)ccc2=O)c1C | . | - | . | . | . | .
O=C(CCl)N1CCN(C(=O)C2COc3ccccc3O2)CC1 (stereo not given) | - | 66.6 | . | - | - | -
COc1cccc(CNC(=O)CCS(=O)(=O)c2ccccc2Cl)c1 | - | - | . | - | - | .
Oc1[nH]c2c(Cl)cc(Cl)cc2c1N=NC(=S)NCC1CCCO1 (stereo not given) | - | 98 | 79 | - | . | 45 | FLuc counter=50
O=C(O)c1cccc(N/N=C/c2cccc3ccccc23)c1 | - | - | - | - | - | .
Nc1ccc(N2CCCC2)c(S(=O)(=O)Nc2cccc(C(F)(F)F)c2)c1 | - | - | . | - | - | .
O=C(CC1S/C(=N/N=C/c2cccnc2)NC1=O)Nc1ccccc1 (stereo not given) | - | - | . | - | - | .
O=C(Nc1nnc(-c2cccs2)s1)c1cccc(F)c1 | - | - | . | - | - | .
